These results are taken from PubChem BioAssay (NCATS).

Results filed as inconclusive are left out. A number with no mark means an inactive call. Calls of active or inactive are those of the source. Calls follow the shape of the dose curve; as a rule, active = well fitted curve in the direction sought with a large enough effect; inconclusive = small, poorly fitted or top-dose-only effect, or another doubt; inactive = no such curve, though single readings can be large; an effect the other way counts as inactive or inconclusive.

Test [1] is described as follows: qHTS Assay for Identifying Gametocytocidal Compounds (AID 743244). Also: potency is read from the fitted curve at half-maximal effect.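 As to max response: % is scaled to controls: 0 for no effect and ±100 for the full control effect; actives lower the fluorescent signal which means gametocytes are killed.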 As to conditions: P. falciparum 3D7 stage III-V gametocytes, alamarBlue, 72 h; max response: active compounds read low. Put shortly: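 Viability read-out was resazurin reduction (alamarBlue, 24 h) measured at Ex 525/Em 598 nm. Beforehand, late-stage (III-V) 3D7 P. falciparum gametocytes at 20,000 cells/well were incubated with compound 72 h at 37C under 5% CO2.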

A short description of test [2]: qHTS assay to identify small molecule inhibitors of chordoma cells - UCH-2 (AID 1259356). Also: series mostly up to about 46 µM; % is scaled to controls: 0 for no effect and ±100 for the full control effect.
The nature of test [3]: P-glycoprotein substrates identified in KB-8-5-11 adenocarcinoma cell line, qHTS therapeutic library screen (AID 1346987). Also: nearly all actives have a fitted effect of over 65% in size. Also: potency is read from the fitted curve at half-maximal effect. As to conditions: outcome: dose series up to 44.5 µM unless noted. In a few lines:
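Luminescence from CellTiter-Glo, read 5 min after addition, quantified survival of KB-8-5-11 (P-gp-overexpressing) cells exposed to compounds for 72 h. AC50 was derived from concentration-response curves.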

Test [4] is described as follows: NS1 protein of Zika virus - qHTS assay to identify small molecule inhibitors in human HEK 293 cells (AID 1347053).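 Also: series mostly up to about 46 µM; plate controls were infected untreated cells for no effect and uninfected cells for full effect; nearly all actives have a fitted effect of over 55% in size.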 In a few lines: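 Readout was TR-FRET using paired anti-NS1 antibodies after 24 h infection of HEK 293 cells with ZIKV MR766 (MOI = 0.5). Compound preceded virus by 1 h; reduced signal reflects lower NS1 expression.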
(qHTS replaces the single test concentration by a dilution series.)

Consider `CCCCCCCCCc1ccc(OCCOCCO)cc1`, for which the max response in test [1] is -0.96%. The Potency result in test [2] is “inactive”. The Potency in test [3] is 4.61 µM (active).
As for `C=CCOc1ccc(CC(=O)O)cc1Cl`, the Potency result in test [2] and in test [3] was “inactive” each time.
In the case of `NC(=S)NS(=O)(=O)c1ccc(N)cc1`, the max response in test [1] is 5.02%. In addition, the Potency entry in test [2] and in test [3] was “inactive” each time.
Consider `c1ccc2cc(C3=NCCN3)ccc2c1`, for which the max response in test [1] was 5.29%. Moreover, the Potency entry in test [2] and in test [3] was “inactive” throughout.
As to `O=C1N=C2SCCN2C(=O)C1Cc1ccc(Cl)cc1` (stereo not given), the max response in test [1] was -5.09%. The Potency entry in test [2] and in test [3] was “inactive” throughout.
Regarding `CC(C)(C)CC(C)(C)c1cc(Cc2cc(C(C)(C)CC(C)(C)C)cc(-n3nc4ccccc4n3)c2O)c(O)c(-n2nc3ccccc3n2)c1`, the max response in test [1] was -7%. Moreover, the Potency entry in test [2] and in test [3] was “inactive” each time.
As for `CN(C)CCCSc1ccccc1NC(=O)/C=C/c1ccccc1`, in test [1], the max response is -4.09%. In addition, the Potency entry in test [2] was “inactive”. Also, the result in test [4] was inactive.
Consider `C[Se]CC[C@H](N)C(=O)O`, for which the max response in test [1] was 8.55%. Besides, the Potency entry in test [2] and in test [3] was “inactive” throughout.
On to `CO[C@H]1C[C@H](O[C@@H]2/C(C)=C/C[C@@H]3C[C@@H](C[C@]4(CC[C@H](C)[C@@H](C5CCCCC5)O4)O3)OC(=O)[C@@H]3C=C(C)/C(=N/O)[C@H]4OC/C(=C\C=C\[C@@H]2C)[C@]43O)O[C@@H](C)[C@@H]1O`, for which the max response in test [1] was -14.2%. The Potency entry in test [2] and in test [3] was “inactive” each time.
For the molecule `CCN(CC)CCCC(C)Nc1cc(/C=C/c2ccccc2Cl)nc2cc(Cl)ccc12` (stereo not given), the Potency in test [1] was 11.2 µM (active). Moreover, in test [2], the Potency result is “inactive”.
As to `[O]=[Bi][O]C(=O)[O][Bi]=[O]`, the max response in test [1] is -0.353%. For the same molecule, in test [3], the Potency entry was “inactive”.
